Laboratory results reported in PubChem BioAssay (EPA / NIEHS).
Where a structure was tested more than once in an assay, its records may differ in their call. The source made the active and inactive calls. Rule for the calls: active = hit-call score of the fitted dose curve at least 0.9, where 1 is the maximum; inactive = score below 0.9.

Assay: ATG_FoxO_CIS: Attagene CIS-FACTORIAL HepG2 Assay for human Forkhead box O (FoxO) (AID 2282943)
Conditions: HepG2 Attagene cis-reporter, FoxO element, mRNA; actives raise or lower the signal
Method in brief: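 Endogenous transcription factor activity read from multiplexed cis-promoter reporter transcripts in transiently transfected HepG2, 24 h after dosing. Reporter RNA measured via RT-PCR plus capillary electrophoresis of FAM-labeled products; gain or loss relative to DMSO.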

SMILES | outcome
CC(C#N)CCC#N (stereo unspecified) | inactive
Oc1cccc2cccnc12 | inactive
CC(C)c1cccc(C(C)C)c1O | inactive
O=P(O)(O)CN(CP(=O)(O)O)CP(=O)(O)O | inactive
ClCCBr | inactive
CCOP(=O)(CN(CCO)CCO)OCC | inactive
CC(C)c1ccc(CO)cc1 | inactive
C[C@]12CCC(=O)C[C@@H]1CC[C@@H]1[C@@H]2CC[C@]2(C)[C@@H](O)CC[C@@H]12 | inactive
Cc1cc(Cl)ccc1O[C@H](C)C(=O)O | inactive
O=c1[nH]c(=O)[nH]c(=O)[nH]1 | inactive
C1CCC(NC2CCCCC2)CC1 | inactive

Assay: ATG_GATA_CIS: Attagene CIS-FACTORIAL HepG2 Assay for human GATA Binding Protein (AID 2282944)
Conditions: HepG2 GATA cis-element reporter, Attagene multiplex mRNA; actives raise or lower the signal
Method in brief: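 Reporter transcripts from a GATA cis-regulated unit, among multiplexed reporters in transfected HepG2 cells, were measured by RT-PCR with capillary electrophoresis after 24 h dosing. Induction or loss scored relative to DMSO.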

SMILES | outcome | AC50
CC(C#N)CCC#N (stereo unspecified) | inactive | 
CN(C)N=O | inactive | 
Cc1ccc(N)cc1Cl | inactive | 
Oc1cccc2cccnc12 | inactive | 
BrCCBr | inactive | 
O=C(O)C(F)(F)C(F)(F)C(F)(F)C(F)(F)C(F)(F)C(F)(F)C(F)(F)C(F)(F)C(F)(F)C(F)(F)F | inactive | 148 µM (active)
CC(C)(OO)c1ccccc1 | inactive | 
CC(C)(C)c1cc(O)ccc1O | inactive | 
COP(=S)(OC)Oc1ccc(Sc2ccc(OP(=S)(OC)OC)cc2)cc1 | inactive | 
CC(C)c1cccc(C(C)C)c1O | inactive | 
O=[N+]([O-])c1ccc(O)c([N+](=O)[O-])c1 | inactive | 
COC(=O)c1sccc1S(=O)(=O)NC(=O)Nc1nc(C)nc(OC)n1 | inactive | 
CC1(C)CCC(Cc2ccc(Cl)cc2)C1(O)Cn1cncn1 (stereo unspecified) | inactive | 
COC[C@H](C)N(C(=O)CCl)c1c(C)csc1C | inactive | 
CCOC(=O)Nc1cccc(OC(=O)Nc2ccccc2)c1 | inactive | 
ClCc1ccccn1 | inactive | 
CCCCP(CCCC)CCCC | inactive | 
O=C(Cl)c1ccc(Cl)cc1 | inactive | 
CC1CN1P(=O)(N1CC1C)N1CC1C (stereo unspecified) | inactive | 
O=P(O)(O)CN(CP(=O)(O)O)CP(=O)(O)O | inactive | 

SMILES | outcome | AC50
ClCCBr | inactive | 
Oc1ccc(-c2ccccc2)cc1 | inactive | 
CCOP(=O)(CN(CCO)CCO)OCC | inactive | 
CC(C)c1ccc(CO)cc1 | inactive | 
C[C@]12CCC(=O)C[C@@H]1CC[C@@H]1[C@@H]2CC[C@]2(C)[C@@H](O)CC[C@@H]12 | inactive | 
ClC1(Cl)C2(Cl)C3(Cl)C4(Cl)C(Cl)(Cl)C5(Cl)C3(Cl)C1(Cl)C5(Cl)C24Cl (stereo unspecified) | inactive | 
Nc1ccc(N=Nc2ccc(-c3ccc(N=Nc4c(S(=O)(=O)O)cc5cc(S(=O)(=O)O)c(N=Nc6ccccc6)c(O)c5c4N)cc3)cc2)c(N)c1 | inactive | 
Cc1ccccc1N | inactive | 
CC(=[OH+])/C=C(/C)[O-].CC(=[OH+])/C=C(/C)[O-].CC(=[OH+])/C=C(/C)[O-].[Fe] | inactive | 
Fc1ccc(C2(Cn3cncn3)OC2c2ccccc2Cl)cc1 (stereo unspecified) | inactive | 
O=[N+]([O-])c1c(Cl)c(Cl)cc(Cl)c1Cl | inactive | 
C=C(C)C(=O)[O][Sn]([CH2]CCC)([CH2]CCC)[CH2]CCC | inactive | 
Cc1cc(Cl)ccc1O[C@H](C)C(=O)O | inactive | 
CCC(C)c1cccc(C(C)CC)c1O (stereo unspecified) | inactive | 
O=c1[nH]c(=O)[nH]c(=O)[nH]1 | inactive | 
C1CCC(NC2CCCCC2)CC1 | inactive | 
Cc1cc(=O)[nH]o1 | inactive | 
O=C/C=C/c1ccccc1 | inactive | 
COP(=S)(OC)Oc1c(Cl)cc(C)cc1Cl | inactive | 
